Activity calls are given as the source filed them.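 How the source made its calls: active means compound whose remaining NAD level is above about 45 nM (limit read from the data); inactive means the rest.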
The molecules below were run against NAD(+) hydrolase SARM1 (Homo sapiens) (UniProt Q6SZW1) (assay: blocking NAD cleavage by SARM1 SAM-TIR – cell lysate, NAD-Glo luminescence (AID 1508614)). Conditions: SAM-TIR HEK293T lysate NADase, at 1 µM, stronger effect = higher value.
Chain of NAD(+) hydrolase SARM1 (Homo sapiens) (Q6SZW1 whole entry, looked up): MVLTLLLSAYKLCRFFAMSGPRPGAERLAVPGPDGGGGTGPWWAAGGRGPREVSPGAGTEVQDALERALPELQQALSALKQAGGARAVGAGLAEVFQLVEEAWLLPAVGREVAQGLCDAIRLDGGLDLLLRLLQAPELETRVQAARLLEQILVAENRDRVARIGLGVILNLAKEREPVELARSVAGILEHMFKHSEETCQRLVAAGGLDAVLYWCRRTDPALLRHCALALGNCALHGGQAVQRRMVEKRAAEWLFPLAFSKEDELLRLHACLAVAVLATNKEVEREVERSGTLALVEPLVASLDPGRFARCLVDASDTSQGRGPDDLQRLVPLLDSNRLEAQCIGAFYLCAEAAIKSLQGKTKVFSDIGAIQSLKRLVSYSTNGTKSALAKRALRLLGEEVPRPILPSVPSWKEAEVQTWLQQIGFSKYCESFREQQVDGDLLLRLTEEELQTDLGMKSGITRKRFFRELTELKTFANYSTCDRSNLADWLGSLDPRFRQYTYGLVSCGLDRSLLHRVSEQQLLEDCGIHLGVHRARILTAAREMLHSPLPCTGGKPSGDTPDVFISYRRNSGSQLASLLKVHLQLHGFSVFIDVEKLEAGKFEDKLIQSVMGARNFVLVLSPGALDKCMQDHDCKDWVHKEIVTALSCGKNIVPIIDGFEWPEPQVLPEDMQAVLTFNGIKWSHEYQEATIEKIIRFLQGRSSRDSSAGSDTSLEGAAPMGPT

Remaining NAD, inactive:
C#CCN[C@@H]1CCc2ccccc21 10 nM
CC(=O)Oc1c(C)c(C)c2c(c1C)CC[C@@](C)(CCC[C@H](C)CCC[C@H](C)CCCC(C)C)O2 10 nM
Cc1ccc(NC(=O)c2ccc(CN3CCN(C)CC3)cc2)cc1Nc1nccc(-c2cccnc2)n1 10 nM
Cc1nc(-c2ccc(OCC(C)C)c(C#N)c2)sc1C(=O)O 10 nM
C[C@@H]1CN(c2c(F)c(F)c3c(=O)c(C(=O)O)cn(C4CC4)c3c2F)C[C@H](C)N1 10 nM
CN1CCN(c2cc3c(cc2F)c(=O)c(C(=O)O)cn3-c2ccc(F)cc2)CC1 10 nM
CCC(C)n1ncn(-c2ccc(N3CCN(c4ccc(OC[C@H]5CO[C@](Cn6cncn6)(c6ccc(Cl)cc6Cl)O5)cc4)CC3)cc2)c1=O (some centres undefined) 10 nM
CCCCC1(COC(=O)CCC(=O)O)C(=O)N(c2ccccc2)N(c2ccccc2)C1=O 10 nM
CC1=C(C)C(=O)C(C(CCCCCC(=O)O)c2ccccc2)=C(C)C1=O (centres undefined) 10 nM
COc1ccc(CC2c3cc(OC)c(OC)cc3CC[N+]2(C)CCC(=O)OCCCCCOC(=O)CC[N+]2(C)CCc3cc(OC)c(OC)cc3C2Cc2ccc(OC)c(OC)c2)cc1OC (centres undefined) 10 nM
CCOC(=O)n1ccn(C)c1=S 10 nM
CC(C)N=C(N)/N=C(\N)Nc1ccc(Cl)cc1 10 nM
CN1CCC(=C2c3ccccc3CCc3sccc32)CC1 10 nM
CCCCCN(C)CCC(O)(P(=O)(O)O)P(=O)(O)O 10 nM

— PubChem BioAssay
